Data: PubChem BioAssay AID1159580 (chemical genetic matrix, 2015)
About 2,000 (36%) of roughly 5,500 compounds were called active. Another 18% or so got no clear call; they are omitted. Rule as the data show it: active = normalized growth mostly below about 0.91 (no sharp cut-off); inconclusive = no clear call, values can overlap the other calls; inactive = mostly above about 0.92. Some of the results follow.

Assay: chemical genetic growth profiling, strain panel (AID 1159580);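 also: tested at 20 µM; growth read once vehicle control cultures reached saturation at 30 °C; 1 = growth at the plate median or of vehicle wells; lower values mean less growth of the strain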
Details: growth OD

Measured: normalized growth

S=C=NCc1ccccc1
inactive: S. cerevisiae deletion strains, locus YOL012C, strain htz1 0.273
active: S. cerevisiae deletion strains, locus YJR075W, strain HOC1, hits give low values 0.0711 | S. cerevisiae deletion strains, locus YKL009W, strain mrt4, hits give low values 0.0801 | S. cerevisiae deletion strains, locus YKL068W, hits give low values 0.107 | S. cerevisiae deletion strains, locus YKL085W, strain MDH1 (second series), hits give low values 0.0485 | S. cerevisiae deletion strains, locus YKL085W, strain MDH1, hits give low values 0.0485 | S. cerevisiae deletion strains, locus YKL160W, strain elf1, hits give low values 0.0853 | S. cerevisiae deletion strains, locus YKL190W, strain CNB1, hits give low values 0.0505 | S. cerevisiae deletion strains, locus YKR001C, strain vps1, hits give low values 0.0646 | S. cerevisiae deletion strains, locus YKR026C, strain gcn3, hits give low values 0.0866 | S. cerevisiae deletion strains, locus YKR091W, strain srl3, hits give low values 0.0761 | S. cerevisiae deletion strains, locus YLL001W, strain dnm1, hits give low values 0.133 | S. cerevisiae deletion strains, locus YLL026W, hits give low values 0.0653 | S. cerevisiae deletion strains, locus YLL041C, strain sdh2, hits give low values 0.0963 | S. cerevisiae deletion strains, locus YLR027C, strain aat2, hits give low values 0.0701 | S. cerevisiae deletion strains, locus YLR039C, strain RIC1, hits give low values 0.095 | S. cerevisiae deletion strains, locus YLR058C, strain SHM2, hits give low values 0.0484 | S. cerevisiae deletion strains, locus YLR102C, strain apc9, hits give low values 0.0598 | S. cerevisiae deletion strains, locus YLR113W, strain HOG1, hits give low values 0.303 | S. cerevisiae deletion strains, locus YLR221C, strain rsa3, hits give low values 0.0763 | S. cerevisiae deletion strains, locus YLR258W, strain gsy2, hits give low values 0.0685 | S. cerevisiae deletion strains, locus YLR262C, strain YPT6 (second series), hits give low values 0.338 | S. cerevisiae deletion strains, locus YLR262C, strain YPT6, hits give low values 0.107 | S. cerevisiae deletion strains, locus YLR268W, strain sec22, hits give low values 0.0685 | S. cerevisiae deletion strains, locus YLR320W, strain mms22, hits give low values 0.126 | S. cerevisiae deletion strains, locus YLR330W, strain CHS5, hits give low values 0.0521 | S. cerevisiae deletion strains, locus YLR342W, strain FKS1 (second series), hits give low values 0.0771 | S. cerevisiae deletion strains, locus YLR342W, strain FKS1, hits give low values 0.129 | S. cerevisiae deletion strains, locus YLR357W, strain rsc2, hits give low values 0.208 | S. cerevisiae deletion strains, locus YLR370C, strain arc18, hits give low values 0.2 | S. cerevisiae deletion strains, locus YLR371W, strain rom2, hits give low values 0.0645 | S. cerevisiae deletion strains, locus YLR384C, strain iki3, hits give low values 0.101 | S. cerevisiae deletion strains, locus YLR418C, strain cdc73, hits give low values 0.105 | S. cerevisiae deletion strains, locus YML016C, strain PPZ1, hits give low values 0.0508 | S. cerevisiae deletion strains, locus YML032C, strain rad52, hits give low values 0.068 | S. cerevisiae deletion strains, locus YML120C, strain ndi1, hits give low values 0.0743 | S. cerevisiae deletion strains, locus YML124C, strain tub3, hits give low values 0.0581 | S. cerevisiae deletion strains, locus YMR058W, strain fet3, hits give low values 0.102 | S. cerevisiae deletion strains, locus YMR078C, strain ctf18, hits give low values 0.0763 | S. cerevisiae deletion strains, locus YMR125W, strain sto1, hits give low values 0.118 | S. cerevisiae deletion strains, locus YMR129W, hits give low values 0.115 | S. cerevisiae deletion strains, locus YMR205C, strain PFK2, hits give low values 0.175 | S. cerevisiae deletion strains, locus YMR223W, strain ubp8, hits give low values 0.0652 | S. cerevisiae deletion strains, locus YMR231W, strain pep5, hits give low values 0.159 | S. cerevisiae deletion strains, locus YMR263W, strain SAP30, hits give low values 0.0638 | S. cerevisiae deletion strains, locus YMR307W, strain GAS1, hits give low values 0.128 | S. cerevisiae deletion strains, locus YNL067W, strain RPL9B, hits give low values 0.0559 | S. cerevisiae deletion strains, locus YNL071W, strain lat1, hits give low values 0.0773 | S. cerevisiae deletion strains, locus YNL128W, strain TEP1, hits give low values 0.061 | S. cerevisiae deletion strains, locus YNL153C, strain GIM3, hits give low values 0.0485 | S. cerevisiae deletion strains, locus YNL183C, strain NPR1, hits give low values 0.784 | S. cerevisiae deletion strains, locus YNL209W, strain ssb2, hits give low values 0.172 | S. cerevisiae deletion strains, locus YNL233W, strain BNI4, hits give low values 0.054 | S. cerevisiae deletion strains, locus YNL248C, strain rpa49, hits give low values 0.0817 | S. cerevisiae deletion strains, locus YNL250W, strain rad50, hits give low values 0.0774 | S. cerevisiae deletion strains, locus YNL271C, strain bni1, hits give low values 0.0636 | S. cerevisiae deletion strains, locus YNL298W, strain CLA4, hits give low values 0.0658 | S. cerevisiae deletion strains, locus YNL307C, strain MCK1, hits give low values 0.109 | S. cerevisiae deletion strains, locus YNL322C, strain KRE1 (second series), hits give low values 0.0969 | S. cerevisiae deletion strains, locus YNL322C, strain KRE1, hits give low values 0.0496 | S. cerevisiae deletion strains, locus YNR049C, strain mso1, hits give low values 0.0995 | S. cerevisiae deletion strains, locus YNR052C, strain pop2, hits give low values 0.0721 | S. cerevisiae deletion strains, locus YOL006C, strain TOP1, hits give low values 0.101 | S. cerevisiae deletion strains, locus YOL147C, strain pex11, hits give low values 0.0554 | S. cerevisiae deletion strains, locus YOR001W, strain rrp6, hits give low values 0.0775 | S. cerevisiae deletion strains, locus YOR061W, strain CKA2, hits give low values 0.0465 | S. cerevisiae deletion strains, locus YOR069W, strain VPS5, hits give low values 0.048 | S. cerevisiae deletion strains, locus YOR070C, strain gyp1, hits give low values 0.106 | S. cerevisiae deletion strains, locus YOR080W, strain dia2, hits give low values 0.169 | S. cerevisiae deletion strains, locus YOR083W, strain WHI5, hits give low values 0.0989 | S. cerevisiae deletion strains, locus YOR106W, strain vam3, hits give low values 0.115 | S. cerevisiae deletion strains, locus YOR136W, strain idh2, hits give low values 0.0696 | S. cerevisiae deletion strains, locus YOR144C, strain elg1, hits give low values 0.0548 | S. cerevisiae deletion strains, locus YOR184W, strain ser1, hits give low values 0.0749 | S. cerevisiae deletion strains, locus YOR231W, strain MKK1, hits give low values 0.183 | S. cerevisiae deletion strains, locus YOR265W, strain rbl2, hits give low values 0.081 | S. cerevisiae deletion strains, locus YOR270C, strain vph1, hits give low values 0.135 | S. cerevisiae deletion strains, locus YOR290C, strain snf2, hits give low values 0.0951 | S. cerevisiae deletion strains, locus YOR316C, strain cot1, hits give low values 0.0582 | S. cerevisiae deletion strains, locus YPL051W, strain arl3, hits give low values 0.0938 | S. cerevisiae deletion strains, locus YPL055C, strain LGE1, hits give low values 0.0848 | S. cerevisiae deletion strains, locus YPL078C, strain atp4, hits give low values 0.0881 | S. cerevisiae deletion strains, locus YPL106C, strain sse1, hits give low values 0.222 | S. cerevisiae deletion strains, locus YPL240C, strain hsp82, hits give low values 0.0863 | S. cerevisiae deletion strains, locus YPL241C, strain CIN2, hits give low values 0.0506 | S. cerevisiae deletion strains, locus YPL256C, strain CLN2, hits give low values 0.219 | S. cerevisiae deletion strains, locus YPR119W, strain clb2, hits give low values 0.0611 | S. cerevisiae deletion strains, locus YPR141C, strain kar3, hits give low values 0.0705 | S. cerevisiae deletion strains, locus YPR163C, strain tif3, hits give low values 0.07 | S. cerevisiae deletion strains, locus YPR167C, strain met16, hits give low values 0.0606 | S. cerevisiae deletion strains, strain wtn01, hits give low values 0.0609 | S. cerevisiae strains, strain wild type, hits give low values 0.0473
